The nature of assay [1]: Quantitative High-Throughput drug screen in 47 multiple myeloma cell lines against the NCATS MIPE library collection: U266_ATCC cell viability assay (AID 1919864). Further: nearly all actives have a fitted effect of over 35% in size. Further: potency means the concentration at half of the fitted maximal effect. In outline:
(§1)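 500 cells/well per myeloma line exposed to pinned MIPE 4.0 compounds for 48 h at 37 °C, 5% CO2. Viability read as ATP by CellTiter-Glo luminescence, normalised to DMSO-only (100%) and media-only (0%) wells.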

Assay [2] can be described thus: Quantitative High-Throughput drug screen in 47 multiple myeloma cell lines against the NCATS MIPE library collection: XG6_PLB cell viability assay (AID 1919865). Further: nearly all actives have a fitted effect of over 40% in size. Further: potency means the concentration at half of the fitted maximal effect. The method, boiled down: as §1
Assay [3] can be described thus: Quantitative High-Throughput drug screen in 47 multiple myeloma cell lines against the NCATS MIPE library collection: XG1_PLB cell viability assay (AID 1919866). Further: nearly all actives have a fitted effect of over 35% in size. Further: potency means the concentration at half of the fitted maximal effect. The method, boiled down: as §1
A short description of assay [4]: Quantitative High-Throughput drug screen in 47 multiple myeloma cell lines against the NCATS MIPE library collection: UTMC2_PLB cell viability assay (AID 1919868). Further: nearly all actives have a fitted effect of over 55% in size. Further: potency means the concentration at half of the fitted maximal effect. The method, boiled down:
as §1

The nature of assay [5]: Quantitative High-Throughput drug screen in 47 multiple myeloma cell lines against the NCATS MIPE library collection: PE2_PLB cell viability assay (AID 1919869). Further: nearly all actives have a fitted effect of over 35% in size. Further: potency means the concentration at half of the fitted maximal effect. In outline: as §1
Assay [6] in a line: Quantitative High-Throughput drug screen in 47 multiple myeloma cell lines against the NCATS MIPE library collection: PCM6_Riken cell viability assay (AID 1919870). Further: nearly all actives have a fitted effect of over 30% in size. Further: potency means the concentration at half of the fitted maximal effect. The method, boiled down:
as §1

A short description of assay [7]: Quantitative High-Throughput drug screen in 47 multiple myeloma cell lines against the NCATS MIPE library collection: RPMI8226_ATCC cell viability assay (AID 1919871). Further: nearly all actives have a fitted effect of over 30% in size. Further: potency means the concentration at half of the fitted maximal effect. In outline: as §1
Assay [8] can be described thus: Quantitative High-Throughput drug screen in 47 multiple myeloma cell lines against the NCATS MIPE library collection: OPM2_DSMZ cell viability assay (AID 1919872). Further: nearly all actives have a fitted effect of over 30% in size. Further: potency means the concentration at half of the fitted maximal effect. In outline: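 CellTiter-Glo luminescence (ATP) after 48 h compound exposure, 37C/5% CO2; 500 cells/well; MIPE 4.0 approved/investigational drugs pinned in; DMSO = 100%, media only = 0% viability.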
The nature of assay [9]: Quantitative High-Throughput drug screen in 47 multiple myeloma cell lines against the NCATS MIPE library collection: KMS11_JCRBsus cell viability assay (AID 1919873). Further: nearly all actives have a fitted effect of over 50% in size. Further: potency means the concentration at half of the fitted maximal effect. The method, boiled down:
as §1

The nature of assay [10]: Quantitative High-Throughput drug screen in 47 multiple myeloma cell lines against the NCATS MIPE library collection: KMS28BM_JCRB cell viability assay (AID 1919874). Further: nearly all actives have a fitted effect of over 35% in size. Further: potency means the concentration at half of the fitted maximal effect. In outline:
as §1

The nature of assay [11]: Quantitative High-Throughput drug screen in 47 multiple myeloma cell lines against the NCATS MIPE library collection: VP6_DJ cell viability assay (AID 1919867). Further: nearly all actives have a fitted effect of over 40% in size. Further: potency means the concentration at half of the fitted maximal effect. The method, boiled down:
as §1

Assay [12] has as its target Cytochrome P450 3A4 (Homo sapiens) (UniProt P08684). The experiment in a line: qHTS for inhibitors of CYP3A4 against the NCATS DSHEA and TCM libraries (AID 1919971).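 Further: on the % scale 0 is the no-effect control and ±100 the full control effect; inhibition lowers luminescence from luciferin made by CYP3A4.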 In outline:
(§2)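 Luminescent P450-Glo format: compounds preincubated 15 min with enzyme and luciferin substrate, reaction run 30-45 min after NADPH regeneration solution. Intraplate controls: ketoconazole for CYP3A4 and CYP2C19, sulfaphenazole for CYP2C9.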
(Quantitative high-throughput screening tests each substance at several concentrations.)

Assay [13] concerns the target Cytochrome P450 2D6 (Homo sapiens) (UniProt P10635). The experiment in a line: qHTS for inhibitors of CYP2D6 against the NCATS DSHEA and TCM libraries (AID 1919972). Further: on the % scale 0 is the no-effect control and ±100 the full control effect. The method, boiled down: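 Luminescent P450-Glo read-out of CYP2D6 turnover of a luciferin substrate after NADPH-driven reaction of 30-45 min at room temperature. Compounds were first preincubated 15 min with enzyme at titrated concentrations; quinidine was the intraplate control.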

Assay [14] concerns the target Cytochrome P450 2C9 (Homo sapiens) (UniProt P11712). The experiment in a line: qHTS for inhibitors of CYP2C9 against the NCATS DSHEA and TCM libraries (AID 1919973).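 Further: luminogenic pro-luciferin CYP2C9 substrate turned into luciferin with NADPH regeneration; series mostly up to about 34 µM; on the % scale 0 is the no-effect control and ±100 the full control effect.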 The method, boiled down:
as §2

The target of assay [15] is Cytochrome P450 2C19 (Homo sapiens) (UniProt P33261). Put plainly: qHTS for inhibitors of CYP2C19 against the NCATS DSHEA and TCM libraries (AID 1919974).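 Further: luminescence from luciferin released by CYP2C19 oxidation of a pro-luciferin substrate; on the % scale 0 is the no-effect control and ±100 the full control effect.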 The method, boiled down: as §2
Assay [16] can be described thus: KB-3-1 P-gp reporter qHTS against the NCATS DSHEA and TCM libraries (AID 1919975). Further: 0% is about no effect. The method, boiled down: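 Cell viability qHTS: 500 KB-3-1 cells/well, substances in titration, ~72 h, 37C; luminescent CellTiter-Glo read.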
Assay [17] concerns the target Cytochrome P450 1A2 (Homo sapiens) (UniProt P05177). The experiment in a line: qHTS for inhibitors of CYPIA2 against the NCATS DSHEA and TCM libraries (AID 1919976).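 Further: light from luciferin formed by CYP1A2 from a pro-luciferin substrate; series mostly up to about 37 µM; on the % scale 0 is the no-effect control and ±100 the full control effect.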 In outline: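 Human CYP1A2 with pro-luciferin substrate (typically 100 mM KPO4), 15 min preincubation with compound, then 1x NADPH regeneration for 30-45 min at room temperature in the dark. Luciferin quantified by luciferase luminescence; furafylline intraplate control.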

Assay [18] can be described thus: qHTS Counterscreen for compound interference against the NCATS DSHEA and TCM libraries (AID 1919978).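 Further: compounds preincubated with 1 µM D-luciferin or buffer before detection reagent; % of control where 0% means no effect.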 To be noted: firefly luciferase detection reagent interference, luminescence. The method, boiled down: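 Interference check: test samples were incubated with D-luciferin (final 1 uM) or buffer only for 15 min, room temperature, in a qHTS titration up to 39.8 uM, then developed with detection reagent and read by luminescence.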

A short description of assay [19]: Dual reporter qHTS for agonist of Pregnane X Receptor (hPXR) against the NCATS DSHEA and TCM libraries: Fluorescence readout (AID 1920058). Further: 0% is about no effect. In outline: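 hPXR-Luc HepG2 cells, 2000/well in charcoal-stripped serum, attached 5 h, dosed for ~24 h at 37 °C. Fluorescence read is CellTiter-Fluor viability (Ex/Em 405/540 nm); rifampicin positive, tetraoctyl ammonium bromide (92 µM) cytotoxicity controls.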

Assay [20] addresses Nuclear receptor subfamily 1 group I member 2 (Homo sapiens) (UniProt O75469). The experiment in a line: Dual reporter qHTS for agonist of Pregnane X Receptor (hPXR) against the NCATS DSHEA and TCM libraries: Luminescence readout (AID 1920059). Further: 0% is about no effect. In outline: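 hPXR-Luc HepG2 cells, 2000/well in 5% charcoal-stripped FBS medium, attached 5 h, then exposed 24 h at 37C to compounds. Viability by CellTiter-Fluor, then luciferase luminescence with ONE-Glo.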

Values without a mark were called inactive. Inconclusive results are not listed. Calls of active or inactive are those of the source. The call rests on the fitted dose curve; in most records, active means well fitted curve in the direction sought with a large enough effect; inconclusive means small, poorly fitted or top-dose-only effect, or another doubt; inactive means no such curve, though single readings can be large; an effect the other way counts as inactive or inconclusive.

Cytochrome P450 2C19 (Homo sapiens), sequence (P33261 whole entry, looked up): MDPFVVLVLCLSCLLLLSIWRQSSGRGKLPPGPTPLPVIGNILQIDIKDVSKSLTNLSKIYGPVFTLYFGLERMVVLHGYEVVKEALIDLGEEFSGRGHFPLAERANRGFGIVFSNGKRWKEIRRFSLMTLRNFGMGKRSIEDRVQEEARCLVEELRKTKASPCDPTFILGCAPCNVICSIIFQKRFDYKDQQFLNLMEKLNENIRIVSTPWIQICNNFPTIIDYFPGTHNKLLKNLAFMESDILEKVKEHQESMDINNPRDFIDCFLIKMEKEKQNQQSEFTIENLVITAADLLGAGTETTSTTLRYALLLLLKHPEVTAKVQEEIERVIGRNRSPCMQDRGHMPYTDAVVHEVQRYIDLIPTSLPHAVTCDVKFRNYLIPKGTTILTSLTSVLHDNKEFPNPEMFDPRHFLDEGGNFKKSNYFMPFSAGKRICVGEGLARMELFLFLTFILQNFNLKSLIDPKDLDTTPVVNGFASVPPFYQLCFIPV
Cytochrome P450 1A2 (Homo sapiens), sequence (P05177 whole entry, looked up): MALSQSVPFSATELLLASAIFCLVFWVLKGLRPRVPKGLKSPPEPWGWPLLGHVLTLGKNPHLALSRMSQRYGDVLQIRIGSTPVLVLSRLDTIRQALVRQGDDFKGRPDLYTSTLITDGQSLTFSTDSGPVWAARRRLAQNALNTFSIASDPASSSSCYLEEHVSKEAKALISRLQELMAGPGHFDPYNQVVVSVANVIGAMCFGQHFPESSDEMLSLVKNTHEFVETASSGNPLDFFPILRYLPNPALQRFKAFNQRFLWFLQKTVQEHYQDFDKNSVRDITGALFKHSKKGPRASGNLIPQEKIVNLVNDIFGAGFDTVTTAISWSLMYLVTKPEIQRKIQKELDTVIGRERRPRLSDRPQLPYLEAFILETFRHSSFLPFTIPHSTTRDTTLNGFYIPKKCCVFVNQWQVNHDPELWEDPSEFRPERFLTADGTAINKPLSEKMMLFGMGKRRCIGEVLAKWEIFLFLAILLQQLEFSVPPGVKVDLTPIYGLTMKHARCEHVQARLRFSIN
Cytochrome P450 2D6 (Homo sapiens), sequence (P10635 whole entry, looked up): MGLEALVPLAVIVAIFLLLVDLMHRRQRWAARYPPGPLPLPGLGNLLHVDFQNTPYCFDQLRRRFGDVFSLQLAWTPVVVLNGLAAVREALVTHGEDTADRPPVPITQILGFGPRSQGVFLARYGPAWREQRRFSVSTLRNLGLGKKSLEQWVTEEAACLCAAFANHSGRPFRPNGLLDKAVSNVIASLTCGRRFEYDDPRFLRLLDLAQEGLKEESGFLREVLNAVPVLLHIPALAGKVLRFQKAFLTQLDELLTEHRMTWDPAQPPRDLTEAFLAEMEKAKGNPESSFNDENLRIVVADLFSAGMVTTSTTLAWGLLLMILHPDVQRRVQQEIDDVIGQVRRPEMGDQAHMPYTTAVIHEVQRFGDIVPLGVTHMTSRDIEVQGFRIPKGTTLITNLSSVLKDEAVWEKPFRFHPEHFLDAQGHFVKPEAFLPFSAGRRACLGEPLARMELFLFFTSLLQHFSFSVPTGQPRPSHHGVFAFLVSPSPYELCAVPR
Cytochrome P450 2C9 (Homo sapiens), sequence (P11712 whole entry, looked up): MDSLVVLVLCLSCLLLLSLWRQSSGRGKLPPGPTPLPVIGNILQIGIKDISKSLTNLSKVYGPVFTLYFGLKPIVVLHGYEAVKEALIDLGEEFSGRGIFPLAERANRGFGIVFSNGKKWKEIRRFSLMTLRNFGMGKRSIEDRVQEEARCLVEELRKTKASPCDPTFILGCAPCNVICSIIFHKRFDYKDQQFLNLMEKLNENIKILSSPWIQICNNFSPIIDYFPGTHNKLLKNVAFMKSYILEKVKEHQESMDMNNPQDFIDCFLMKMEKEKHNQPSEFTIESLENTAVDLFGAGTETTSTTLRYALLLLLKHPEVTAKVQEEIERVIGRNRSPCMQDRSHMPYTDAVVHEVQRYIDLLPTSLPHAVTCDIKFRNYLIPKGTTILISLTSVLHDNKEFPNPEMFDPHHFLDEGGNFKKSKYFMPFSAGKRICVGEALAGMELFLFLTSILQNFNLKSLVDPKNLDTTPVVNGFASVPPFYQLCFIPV
Cytochrome P450 3A4 (Homo sapiens), sequence (P08684 whole entry, looked up): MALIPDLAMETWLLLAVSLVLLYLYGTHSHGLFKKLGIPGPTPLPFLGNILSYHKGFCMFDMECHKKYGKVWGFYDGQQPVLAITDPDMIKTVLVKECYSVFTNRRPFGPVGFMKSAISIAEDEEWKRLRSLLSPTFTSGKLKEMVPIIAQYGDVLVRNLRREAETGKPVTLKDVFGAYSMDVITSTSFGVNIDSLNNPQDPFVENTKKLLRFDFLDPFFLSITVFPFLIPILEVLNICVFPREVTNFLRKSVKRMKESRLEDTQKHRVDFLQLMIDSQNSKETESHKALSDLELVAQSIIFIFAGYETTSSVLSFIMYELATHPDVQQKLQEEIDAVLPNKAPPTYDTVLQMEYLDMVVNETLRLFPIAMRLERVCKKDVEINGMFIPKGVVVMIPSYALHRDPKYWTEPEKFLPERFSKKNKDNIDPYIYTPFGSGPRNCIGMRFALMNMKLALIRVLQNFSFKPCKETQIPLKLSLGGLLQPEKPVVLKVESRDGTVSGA
Nuclear receptor subfamily 1 group I member 2 (Homo sapiens), sequence (O75469 whole entry, looked up): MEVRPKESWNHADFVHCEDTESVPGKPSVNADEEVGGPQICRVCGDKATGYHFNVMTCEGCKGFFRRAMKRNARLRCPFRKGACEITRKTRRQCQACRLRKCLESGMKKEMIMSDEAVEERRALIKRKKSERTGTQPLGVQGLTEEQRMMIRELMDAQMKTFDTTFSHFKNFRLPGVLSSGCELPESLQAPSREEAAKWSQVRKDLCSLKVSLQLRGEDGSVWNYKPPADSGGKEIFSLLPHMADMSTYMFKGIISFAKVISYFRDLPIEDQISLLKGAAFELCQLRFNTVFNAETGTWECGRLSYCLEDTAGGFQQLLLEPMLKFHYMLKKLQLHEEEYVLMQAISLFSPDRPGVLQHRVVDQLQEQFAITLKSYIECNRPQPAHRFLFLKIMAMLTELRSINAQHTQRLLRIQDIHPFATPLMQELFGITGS

As to `CCc1cccc2c3c([nH]c12)C(CC)(CC(=O)O)OCC3` (configuration not stated), the Potency entry in assay [1], in assay [2], in [3], in [4], in [5] and in [6] was “inactive” each time. Also, the Potency entry in [7], in assay [8], in [9] and in assay [10] was “inactive” each time.
For `CC(C(=O)O)c1cccc(C(=O)c2ccccc2)c1` (configuration not stated), the Potency entry in assay [1], in assay [7], in assay [9] and in assay [10] was “inactive” in each case. Further, the Potency in [2] was 13.2 µM (active); in assay [3], 14.8 µM (active); in assay [11] it was 14.8 µM (active); in [5], 23.5 µM (active); in assay [6] it was 16.6 µM (active).
`CCOC(=O)Nc1ccc(NCc2ccc(F)cc2)nc1N`: the Potency result in assay [1], in assay [3], in assay [4] and in assay [7] was “inactive” in each case. For the same molecule, the Potency in assay [2] was 14.8 µM (active).
Take `CN1C(C(=O)Nc2ccccn2)=C(O)c2ccccc2S1(=O)=O`: the Potency entry in assay [1], in assay [2], in assay [3], in assay [11], in [5] and in [6] was “inactive” in each case. Further, the Potency entry in assay [7], in [8] and in assay [9] was “inactive” each time.
Turning to `O=c1[nH]cc(F)c(=O)[nH]1`, the Potency is 3.32 µM (active) in [1]; 4.69 µM (active) in assay [2]; 7.43 µM (active) in [3]; 5.9 µM (active) in assay [11]; 10.5 µM (active) in assay [6]; 0.235 µM (active) in [7]. Moreover, in [9], the Potency was 13.2 µM (active). For the same molecule, the Potency result in [4], in [5] and in assay [10] was “inactive” each time.
For `CCCCc1oc2ccccc2c1C(=O)c1cc(I)c(OCCN(CC)CC)c(I)c1`, the Potency in assay [1] was 3.72 µM (active); in [2], 13.2 µM (active); in [3], 10.5 µM (active); in assay [11], 14.8 µM (active); in assay [6], 20.9 µM (active); in assay [7], 18.7 µM (active). The Potency in assay [10] was 20.9 µM (active).
Take `Cn1cnc2c1c(=O)[nH]c(=O)n2C`: the Potency is 23.5 µM (active) in [1]; 16.6 µM (active) in assay [2]; 14.8 µM (active) in assay [3]; 14.8 µM (active) in assay [4]; 9.35 µM (active) in assay [5]; 16.6 µM (active) in assay [6]. Also, the Potency in assay [7] was 20.9 µM (active); in assay [9] it was 9.35 µM (active); in assay [10] it was 14.8 µM (active).
Take `CC(C)C(=O)Nc1ccc([N+](=O)[O-])c(C(F)(F)F)c1`: the Potency is 4.69 µM (active) in [1]; 1.05 µM (active) in assay [2]; 1.87 µM (active) in assay [3]; 3.32 µM (active) in assay [11]; 3.32 µM (active) in [5]; 3.32 µM (active) in [6]. Further, the Potency result in assay [7], in assay [8] and in assay [10] was “inactive” in each case.
For the molecule `Cn1c(=O)c2c(ncn2C)n(C)c1=O`, the Potency result in [1], in assay [2], in assay [3], in assay [11], in assay [4] and in assay [5] was “inactive” throughout. The Potency entry in assay [6], in [7], in [9] and in assay [10] was “inactive” each time. For the same molecule, the call in assay [12], in [13], in assay [14], in assay [15], in assay [16] and in assay [17] was inactive. Further, the result in assay [19] and in assay [20] was inactive. Besides, the max response in [18] was 2.12%.
Turning to `COc1cc2nc(N(C)CCCNC(=O)C3CCCO3)nc(N)c2cc1OC` (configuration not stated), the Potency result in assay [1], in [2], in assay [3], in [11], in assay [5] and in assay [6] was “inactive” each time.
Turning to `CC#C[C@]1(O)CC[C@H]2[C@@H]3CCC4=CC(=O)CCC4=C3[C@@H](c3ccc(N(C)C)cc3)C[C@@]21C`, the Potency in assay [1] was 0.662 µM (active); in [2] it was 0.264 µM (active); in [3] it was 0.743 µM (active); in assay [11], 0.833 µM (active); in assay [4] it was 0.418 µM (active); in assay [5], 0.833 µM (active). Further, the Potency in [6] is 0.743 µM (active); in assay [7] it was 3.72 µM (active); in [8], 1.18 µM (active); in assay [9], 7.43 µM (active); in assay [10], 7.43 µM (active).
On to `CN(C)C(=O)C(CCN1CCC(O)(c2ccc(Cl)cc2)CC1)(c1ccccc1)c1ccccc1`, for which the Potency is 18.7 µM (active) in assay [1]; 20.9 µM (active) in [2]; 18.7 µM (active) in assay [3]; 20.9 µM (active) in assay [11]; 18.7 µM (active) in [4]; 26.4 µM (active) in assay [5]. Also, the Potency in assay [6] was 20.9 µM (active); in assay [7], 20.9 µM (active); in assay [8], 18.7 µM (active); in assay [9] it was 10.5 µM (active); in assay [10], 18.7 µM (active).
Take `Nc1nc2c(ncn2COC(CO)CO)c(=O)[nH]1`: the Potency in assay [1] is 23.5 µM (active); in assay [2] it was 20.9 µM (active); in [3] it was 23.5 µM (active); in assay [11], 18.7 µM (active); in assay [5], 23.5 µM (active); in assay [6] it was 23.5 µM (active). Further, the Potency is 26.4 µM (active) in assay [7], 18.7 µM (active) in assay [9] and 29.6 µM (active) in assay [10].
On to `CC(C)NCC(O)c1ccc(O)c(O)c1` (configuration not stated), for which the Potency is 16.6 µM (active) in [1]; 0.743 µM (active) in [2]; 1.87 µM (active) in [3]; 0.0332 µM (active) in [11]; 1.48 µM (active) in [5]; 1.18 µM (active) in assay [6]. Further, the Potency was 16.6 µM (active) in assay [9] and 7.43 µM (active) in assay [10].

The values are drawn from PubChem BioAssay (NCATS).
